# This is a sample that favours compounds with a hit; in the whole collection about 10% have one here.
# HEK cytotox = Cytotoxic Profiling in HEK 293 Cell Line of Diverse Libraries Using Quantitative High-Throughput Screening; Potency, µM (doses to about 115 µM), for the others: at the top dose activity change, negative = cytotoxicity, actives largely listed as inhibitors; HEK 293 viability, ATP luminescence (CellTiter-Glo), 48-72 h; actives 6.6% (n = 94,000); further: on the % scale 0 is the no-effect control and ±100 the full control effect; nearly all actives have a fitted effect of over 60% in size
#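 Cytotoxicity was scored by loss of ATP-coupled luminescence (CellTiter-Glo) in HEK 293 cells. Compound treatment ran 48 or 72 hr at 37 degree Celsius, 5% CO2, 95% humidity.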
# NIH3T3 tox = Cytotoxic Profiling in NIH 3T3 Cell Line of Diverse Libraries Using Quantitative High-Throughput Screening. actives 4.3% (n = 94,000). Potency, µM (highest dose often 96.7 µM), inactives show at the highest dose activity change, negative = cytotoxicity, usual class: inhibitors. NIH 3T3 viability, CellTiter-Glo ATP luminescence, 48-72 h. AID 1345082, 2018; further: on the % scale 0 is the no-effect control and ±100 the full control effect; nearly all actives have a fitted effect of over 55% in size
#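 ATP-dependent luminescence (CellTiter-Glo) served as the viability signal for NIH 3T3 cells treated with compound for 48 or 72 hr at 37 °C.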
# FLuc inh-1 = Firefly luciferase inhibition profiling of diverse chemical library using quantitative high-throughput screening; Luciferin 4-monooxygenase (Photinus pyralis), P08659; purified P. pyralis luciferase, luminescence, biochemical; Potency, µM (titrated, usually from 115 µM), actives largely listed as inhibitors; actives 2.5% (n = 76,000); further: on the % scale 0 is the no-effect control and ±100 the full control effect; nearly all actives have a fitted effect of over 65% in size
# Target sequence (P08659 whole entry, looked up): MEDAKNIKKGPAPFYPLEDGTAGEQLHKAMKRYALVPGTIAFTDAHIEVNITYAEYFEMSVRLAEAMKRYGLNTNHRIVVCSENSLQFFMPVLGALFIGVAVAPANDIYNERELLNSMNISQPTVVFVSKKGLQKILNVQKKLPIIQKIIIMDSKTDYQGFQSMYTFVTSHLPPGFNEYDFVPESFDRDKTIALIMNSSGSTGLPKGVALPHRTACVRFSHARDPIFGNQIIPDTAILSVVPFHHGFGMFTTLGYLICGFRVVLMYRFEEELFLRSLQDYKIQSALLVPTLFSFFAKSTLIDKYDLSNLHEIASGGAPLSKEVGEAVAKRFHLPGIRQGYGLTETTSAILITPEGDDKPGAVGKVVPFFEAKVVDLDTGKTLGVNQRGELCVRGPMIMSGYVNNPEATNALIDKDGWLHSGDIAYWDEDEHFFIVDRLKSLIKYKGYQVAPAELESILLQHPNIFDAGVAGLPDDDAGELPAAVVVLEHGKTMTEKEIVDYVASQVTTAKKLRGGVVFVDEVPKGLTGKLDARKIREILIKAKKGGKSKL
#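 Purified 10nM P. pyralis luciferase with 10uM D-luciferin and 10uM ATP in 50mM Tris acetate pH 7.5, 10mM Mg acetate, 0.01% Tween-20, 0.05% BSA. qHTS titration; luminescence read by CCD imager.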
# hNpr1 antagonist = Natriuretic polypeptide receptor (hNpr1) antagonism - Primary qHTS; actives 1.6% (n = 76,000); Atrial natriuretic peptide receptor 1 (Homo sapiens), P16066; AID 1347048, 2019; Potency, µM (doses to about 46.3 µM), without a hit: at the highest dose activity change, negative = inhibition, most hits filed as inhibitors; HEK293 hNpr1 GloSensor cGMP, ANP-stimulated luminescence; calls by dose curve; further: on the % scale 0 is the no-effect control and ±100 the full control effect; nearly all actives have a fitted effect of over 60% in size
#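 Compound pre-incubated 30 min at room temperature on GloSensor-loaded HEK293 cells stably carrying hNpr1 and the pGS-40F cGMP biosensor. Stimulation uses hNppA at 0.1 nM final; luminescence is taken at baseline and 20 min post-agonist.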
# GPT2 inhibitor = Primary qHTS assay for inhibitors of Glutamate pyruvate transaminase 2 (GPT2) | Alanine aminotransferase 2 (Homo sapiens), Q8TD30 | Recombinant GPT2, coupled pyruvate oxidase/HRP Amplex Red fluorescence | Potency, µM (highest dose often 57.7 µM), for the others: top-dose activity change, negative = inhibition, most hits filed as inhibitors | actives 0.25% (n = 100,000) | AID 1671188, 2021; further: on the % scale 0 is the no-effect control and ±100 the full control effect; nearly all actives have a fitted effect of over 60% in size
#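 Recombinant GPT2 (10ng/uL) with 250uM a-KG and 2mM L-alanine, 30 min at room temperature, in HEPES pH 7.5 buffer. Pyruvate detected by pyruvate oxidase/HRP/Amplex Red fluorescence after 30 min in the dark; AOA (50uM) as positive control.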
# FLuc SDR no ATP = Firefly luciferase (FLuc-C-HiBiT) SDR gain of signal screen - without ATP; shares compounds with FLuc inh-1; Purified FLuc-C-HiBiT, Nano-Glo HiBiT luminescence, no ATP; Potency, µM (series often up to 32.7 µM), for the others: at the highest dose activation (signal gain), actives largely listed as activators; actives 7.8% (n = 1,300); AID 1963318, 2024; further: nearly all actives have a fitted effect of over 55% in size
# FLuc SDR ATP = Firefly luciferase (FLuc-C-HiBiT) SDR gain of signal screen - plus ATP; shares compounds with FLuc inh-1; actives 8.7% (n = 1,300); Potency, µM (series often up to 32.7 µM), inactives show at the top dose activation (gain of signal), actives largely listed as activators; purified FLuc-C-HiBiT + ATP, HiBiT complementation luminescence;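 further: signal reports ligand binding via conformational change of the enzyme rather than luciferase catalysis; % of control where 0% means no effect; nearly all actives have a fitted effect of over 55% in size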
# FLuc inh-2 = Firefly luciferase (FLuc-C-HiBiT) enzymatic inhibition screen - Functional assay; shares compounds with FLuc inh-1; purified FLuc-C-HiBiT enzyme, luciferin luminescence; Potency, µM (series often up to 32.7 µM), for inactives: at the top dose activity change, negative = inhibition, most hits filed as inhibitors; actives 42% (n = 1,300); AID 1963320, 2024; further: on the % scale 0 is the no-effect control and ±100 the full control effect; nearly all actives have a fitted effect of over 70% in size
# The depositor's hits bear a star; i = inactive; ? = inconclusive; . = not tested or not shown; [ ] = another dose, or the depositor's remark. Unless noted, the call rests on the fitted dose curve; in most records, active means well fitted curve in the direction sought with a large enough effect; inconclusive means small, poorly fitted or top-dose-only effect, or another doubt; inactive means no such curve, though single readings can be large; an effect the other way counts as inactive or inconclusive. Potency means the concentration at half of the fitted maximal effect.
SMILES,HEK cytotox,NIH3T3 tox,FLuc inh-1,hNpr1 antagonist,GPT2 inhibitor,FLuc SDR no ATP,FLuc SDR ATP,FLuc inh-2
CCC[C@@H]1CN(C(=O)CCc2c(C)nn(C)c2C)C[C@H]1NS(C)(=O)=O,-5%,-8%,i,-1%,-17%,.,.,.
O=C1Nc2ccc(C(=O)c3ccco3)cc2/C1=C/c1cc(Cl)c(O)c(Cl)c1,.,.,.,.,.,6%,4%,11µM*
c1ccc(Nc2cc3c(cn2)CN(Cc2ccn[nH]2)CCN3)cc1,?,?,7.9µM*,-21%[70.6 µM],-4%[88.5 µM],28%[49.3 µM],16%[49.3 µM],?
COCCNc1ccc2nnc(C)n2n1,-8%,-22%,i,3%,-9%,.,.,.
CC1CCCCN1c1ncnc2c1cnn2-c1ccccc1 (stereo unspecified),.,.,.,.,.,11µM*,?,1.1µM*
COc1ccccc1OCCNC(=O)C1CCN(c2cc(C(F)(F)F)ncn2)CC1,-25%,?,i,?,i,.,.,.
COc1cccc(NC(=O)N[C@H]2CCN(C(=O)C=C(C)C)[C@@H]2C(=O)N(C)CC(N)=O)c1,-5%[172 µM],3%[174 µM],i,-2%[70.6 µM],0%[88.5 µM],.,.,.
NC(=O)COC(=O)c1ccccc1-c1nc2ccccc2s1,.,.,.,.,.,12%,8%,-5%
CC(C)NC(=O)C1CCN(C(=O)c2ncn3c2COC(c2ccccc2)C3)CC1 (stereo unspecified),-8%,-12%,3.5µM*,0%,i,13%,4.4µM*,3.5µM*
Fc1ccc(Cc2cn3cc(-c4ccccc4)nc3s2)cc1,.,.,.,.,.,?,?,0.44µM*
COc1ccc(CNC(=O)[C@@H]2Cc3nc[nH]c3CN2Cc2ccc(C(=O)O)cc2)cc1,-6%[172 µM],-11%[174 µM],i,4%[70.6 µM],-4%[88.5 µM],.,.,.
Cc1ccc(-n2ncc3c(N4CCCCCC4)ncnc32)cc1,.,.,.,.,.,1.8µM*,0.88µM*,0.2µM*
COc1ccc(-c2cc(N3CCN(C(=O)c4ccc(Cl)cc4OC)CC3)n[nH]2)cc1,?,?,i,?,i,.,.,.
O=C(C[C@@H]1CCNC[C@@H]1Cc1cc(COc2ccccc2)on1)NCc1cccnc1,-15%[172 µM],-16%[174 µM],i,-5%[70.6 µM],-3%[88.5 µM],.,.,.
CC(C)[C@H](C(=O)Nc1ccc(C(=O)NO)cc1)c1ccccc1,.,.,.,.,-43%,.,.,.
CCOc1ccc(C(=O)Nc2ccc(-c3nc4ccccc4s3)cc2)cc1[N+](=O)[O-],.,.,.,.,.,13%,9%,0%
O=C(NCCc1ccccc1F)c1nc2sccn2c1Br,?,?,1.6µM*,?,i,24%,?,7µM*
CN1CCOc2nc(-c3cccc(OC(F)(F)F)c3)ncc2C1=O,?,?,3.2µM*,?,-7%[88.5 µM],21%[49.3 µM],?,?
Cn1cc(CN2CC3(COCC(=O)N(Cc4cccc(OC(F)(F)F)c4)C3)C2)cn1,?,-19%[138 µM],i,-16%[70.6 µM],-4%[88.5 µM],.,.,.
COc1ccc(NC(=O)N[C@H]2C[C@@H](c3nc(-c4ccc(F)cc4)no3)N(C)C2)cc1,-38%[172 µM],?,i,0%[70.6 µM],?,.,.,.
O=c1oc2ccc(F)cc2cc1-c1nc(-c2cccs2)no1,.,.,.,.,.,14%,20%,?
COc1ccc(C(=O)N[C@H]2C[C@@H](c3nc(-c4ccccc4)no3)N(C)C2)cc1,?,?,i,-4%[70.6 µM],-5%[88.5 µM],.,.,.
COc1ccc(NC(=O)C2CCN(c3cc(C(F)(F)F)ncn3)CC2)cc1OC,?,-25%,i,-19%,?,.,.,.
Cc1ccc(NC(=O)Nc2ccc(C)n(CC(=O)Nc3ccc4c(c3)OCO4)c2=O)cc1,-29%,-29%,?,-17%,i,.,.,.
CCc1ccc2oc(-c3ccc(NC(=O)c4ccc(OC)c(Br)c4)cc3)nc2c1,.,.,.,.,.,12%,8%,-12%
SMILES,HEK cytotox,NIH3T3 tox,FLuc inh-1,hNpr1 antagonist,GPT2 inhibitor,FLuc SDR no ATP,FLuc SDR ATP,FLuc inh-2
Cc1ccc(-c2cc3c(=O)n(CCNC(=O)c4cccc(Cl)c4)ccn3n2)c(C)c1,?,?,1.6µM*,?,2%,28%,?,3.9µM*
CCc1ccc(NC(=O)Cn2cccc2-c2nc(-c3ccc4c(c3)OCO4)no2)cc1,16%,i,i,5%,-30%,.,.,.
O=C(NCCc1ccccc1F)C1CCN(c2ccnc3ccnn23)CC1,?,?,.,.,-9%,.,.,.
CC(C)C(=O)NCCC1CCN(C(=O)Nc2cc(F)cc(F)c2)CC1,15%,4%,i,1%,-6%,.,.,.
COCCN1CCC2(C1)CN(C)c1ccc(C(=O)Nc3ccc(F)cc3)cc12 (stereo unspecified),79µM*,?,2.8µM*,?,-28%[88.5 µM],?,?,7.2µM*
Cc1cccc(N2CCN(C(=O)CCc3ccnc(N4CCCC4)c3)CC2)c1,?,-22%,i,-15%,i,.,.,.
COCC(=O)N1CCC(CCOc2ccc(C)cc2)C1 (stereo unspecified),?,-21%,i,2%,0%,.,.,.
N#Cc1ccc(CN2CCC(c3nc4ccncc4[nH]3)C2)cc1 (stereo unspecified),?,?,i,-5%[70.6 µM],-2%,.,.,.
Cc1ccc(-n2ncc3c(N4CCCCCC4)ncnc32)cc1Cl,.,.,.,.,.,?,?,0.7µM*
CCOc1ccc(NC(=O)C2CCN(C(=O)c3ncn4c3COC(c3ccccc3)C4)CC2)cc1 (stereo unspecified),16%,i,13µM*,-5%,5%,13%,?,7µM*

# Screening results: PubChem, National Center for Advancing Translational Sciences (NCATS)
